Rows were chosen to be rich in hits. Some 1.9% of all compounds tested hit in one or more screens of this group.
IEC-6 cytotox = cytotoxicity in IEC-6 intestinal epithelial cells, primary screen, cytotoxicity control for KLF5 inhibitor project, cell-based, luminescence. IEC-6 cytotoxicity, luminescence viability. inhibition, % at 5 µM. 0.78% of 290,000 active. AID 1825, 2009;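 note: 0% = plate median of test compound wells and 100% = cytotoxic reference compound wells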
KLF5 inhibitor = KLF5 expression inhibitors, primary screen, DLD-1 cells, luminescence; DLD-1 KLF5 promoter-luciferase reporter; AID 1700, 2009; inhibition, % at 5 µM; 0.23% of 290,000 active;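 active = inhibition above a per-plate limit of that plate's mean compound inhibition plus 3 SD, cut at about 60% in these data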;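 note: 0% = DMSO wells and 100% = LY294002 at 200 µM; higher means less KLF5 promoter-driven luciferase light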
BaF3 tox = parental Ba/F3 cell viability inhibition, counter-screen for JAK2V617F inhibitor project, murine pro-B, CellTiter-Glo luminescence | CellTiter-Glo ATP luminescence | inhibition, % at 5.6 µM | 1.1% of 220,000 active | AID 1486, 2009;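 active = inhibition above a per-campaign cutoff, the mean inhibition of all tested compounds plus 3 SD, cut at about 27% in these data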;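 note: 0% = DMSO wells and 100% = JAK Inhibitor I control wells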
APP transl inh = inhibitors of APP translation via 5'UTR reporter, primary screen, APP 5'UTR luciferase, SH-SY5Y cells; SH-SY5Y APP 5'UTR-luciferase reporter, luminescence; AID 1285, 2008; 0.82% of 190,000 active; inhibition, % at 2 µM;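 active = inhibition above a set limit, derived from the sample mean plus 3 SD, cut at about 45% in these data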
Ba/F3 V617F tox = reduced viability of JAK2V617F-dependent Ba/F3 cells, primary screen, JAK2V617F inhibitor project, cell-based, Ba/F3 EpoR-JAK2V617F, luminescence | ATP luminescence | inhibition, % at 5.6 µM | 1.1% of 220,000 active;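 active = inhibition above the campaign mean plus 3 SD over all tested compounds, cut at about 24% in these data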;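 note: cytokine-independent growth of Ba/F3 cells driven by EpoR plus mutant JAK2; 0% = DMSO-treated cells and 100% = JAK inhibitor I control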
IEC-6 tox confirm = cytotoxic compounds in IEC-6 epithelial cells, confirmation, cytotoxicity control, cell-based, luminescence | shares compounds with IEC-6 cytotox | IEC-6 rat intestinal epithelial viability | inhibition, % at 5 µM | 63% of 1,900 active | AID 1907, 2009;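 note: 0% = vehicle and 100% = reference cytotoxic drug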
Starred values were filed as active, the others as inactive; . = no result given. Cut-off read from the data, not from the text of the source, unless noted: active = inhibition above about 22%; inactive = the rest.

SMILES	IEC-6 cytotox	KLF5 inhibitor	BaF3 tox	APP transl inh	Ba/F3 V617F tox	IEC-6 tox confirm
O=C(c1cc(-c2ccccc2Cl)nc2ccc(Br)cc12)N1CCN(c2ccccn2)CC1	46*	10	.	.	.	6
Cc1cccc2c(C(=O)N3CCN(c4ccccn4)CC3)cc(-c3cccc(Br)c3)nc12	29*	0	.	.	.	6
COc1ccccc1N1CCN(C(=O)c2ccc3[nH]c(C)c(C)c3c2)CC1	73*	58	.	.	.	57*
C=CCNc1ncnc2c1ncn2C1OC(CO)C(O)C1O (stereo not given)	74*	17	0	10	-1	49*
COC(=O)c1cc(C(=O)N2CCN(c3cccc(C)c3C)CC2)cc([N+](=O)[O-])c1	37*	47	68*	77*	49*	33*
Cc1[nH]c2ccccc2c1/C=N/NC(=O)c1cc(-c2ccncc2)nc2ccccc12	40*	30	.	.	.	54*
CCOC(=O)C1CCN(S(=O)(=O)c2c(Cl)ccc3nonc23)CC1	100*	60	.	.	.	41*
Cc1ccccc1OCC(=O)NNC(=O)Nc1ccc(Cl)cc1	67*	-1	7	10	1	29*
O=C1CCC/C1=C/Nc1ccc(Cl)cc1	-5	-22	-1	-12	-1	.
C/C(=N\NC(=O)c1cccc(F)c1)c1ccc(Br)s1	24*	6	14	-3	7	32*
COc1ccc([N+](=O)[O-])cc1Nc1c2ccccc2nc2ccccc12	79*	66*	.	.	.	72*
CCCSc1nnc(Sc2nnnn2-c2ccccc2)s1	42*	-40	95*	94*	82*	26*
COc1ccc(C(=O)n2c(-c3ccco3)nc3ccccc32)cc1	48*	25	8	50*	10	36*
COc1ccc(CN2C(=O)c3cccnc3C2=O)cc1S(=O)(=O)NC1CCCCC1	-3	-18	.	.	.	.
CCOC(=O)NN1C(=O)c2ccccc2NC1c1cccs1 (stereo not given)	2	-8	.	.	.	.
O=C(NC1CCS(=O)(=O)C1)c1ccc(S(=O)(=O)N2CCCCC2)cc1 (stereo not given)	0	-10	9	0	-2	.
CC(=O)N(c1ccccc1C)C1CCCC1	1	-55	4	-10	2	.
CC1CCC(C(C)C)C(OC(=O)C[n+]2cccc(C(N)=O)c2)C1 (stereo not given)	-2	-53	8	-12	0	.
Cc1nc([N+](=O)[O-])cn1CC(=O)Nc1ccc([N+](=O)[O-])cc1	-1	-17	.	.	.	.
CCOc1ccccc1NC(=O)NC1(C(=O)NCc2cccnc2)CCCCC1	8	-25	.	.	.	.
N#CC1=C2SCC(O)(c3ccccc3)N2C(=O)CC1c1ccccc1 (stereo not given)	77*	56	79*	92*	82*	60*
Cc1ccc(-n2ncc3c(SCc4cccnc4)ncnc32)c(C)c1	6	-58	4	-14	-2	.
CCO/N=C/c1ccc(OC)c(Oc2nc(OC)cc(OC)n2)c1	-6	-20	3	-36	-4	.
CCCCCCCn1ccc(=N)cc1	23*	25	77*	16	97*	32*
Cc1ccc(C(=O)Nc2ncc(Cc3ccccc3)s2)o1	51*	-36	79*	-205	81*	40*
SMILES	IEC-6 cytotox	KLF5 inhibitor	BaF3 tox	APP transl inh	Ba/F3 V617F tox	IEC-6 tox confirm
Cc1cc(C)c(NC(=O)CSc2nnc(CN3CCOCC3)n2C)c(C)c1	-3	-38	.	.	.	.
O=C(CCc1ccccc1)Nc1ccc(Cl)cn1	68*	20	51*	75*	67*	40*
COc1ccc(C2c3cc(OC)c(OC)cc3CCN2S(C)(=O)=O)cc1OC (stereo not given)	36*	2	58*	15	75*	10
O=C(N/N=C\c1ccc(Cl)s1)c1ccc(Cn2cccn2)o1	-2	-6	9	13	1	.
O=C(CN1C(=O)C2CC=CCC2C1=O)Nc1nc2ccccc2s1 (stereo not given)	4	-14	1	-15	-2	.
COc1cccc(N2CCN(C(=O)c3ccc(CS(=O)c4ccc(Cl)cc4)o3)CC2)c1 (stereo not given)	81*	53	.	.	.	57*
Cc1occc1C(=O)N/N=C/c1ccc(OCc2ccccc2)cc1	-10	-107	0	.	0	.
COc1ccc(-n2nnnc2-c2ccccc2)cc1	52*	38	68*	89*	80*	50*
CCC(C)c1ccc(NC(=O)Nc2cnccn2)cc1 (stereo not given)	79*	27	.	.	.	55*
COc1cc2ncnc(NCc3ccccc3F)c2cc1OC	28*	0	.	.	.	33*
CCOC(=O)c1[nH]c(C)c(C(=O)OCC)c1C	0	-56	-5	-19	-1	.
CCOc1nc(C)cc(C)c1S(=O)(=O)c1cccc(Cl)c1	4	-26	.	.	.	.
O=[N+]([O-])c1ccc(N/N=C/c2cccnc2)cc1	24*	-56	.	.	.	5
O=C(COc1ccc(Br)cc1)N/N=C1/SCC(=O)N1Cc1ccccc1	-8	-37	0	9	-1	.
CCOc1ccccc1OCC(=O)N/N=C(\C)Cc1ccc(OC)cc1	70*	55	73*	92*	72*	-17
O=c1c(Cl)c(Cl)cnn1-c1ccccc1	95*	10	-8	96*	-1	31*
Cc1ccc2c(CN(C)Cc3ccccc3)cc(=O)oc2c1C	55*	-34	.	.	.	33*
CCCn1c(C)cc(C(=O)COC(=O)c2ccc[nH]c2=O)c1C	-6	-79	8	-38	0	.
Cc1c(OCC(=O)NCC2CCC(C(=O)O)CC2)ccc2c(-c3ccccc3)cc(=O)oc12 (stereo not given)	4	-19	.	.	.	.
COC(=O)c1c(NC(=O)c2ccc([N+](=O)[O-])o2)sc2c1CCN(C(C)C)C2	96*	0	.	.	.	60*
C=CCSc1nccc(-c2nn(-c3ccc(C)cc3)ccc2=O)n1	39*	20	46*	88*	37*	34*
CCCCNc1cc(C)nc(NCc2ccccc2)n1	23*	-8	45*	-12	50*	2
CCc1ccc(/C(C)=N/NC(=O)c2ccccn2)cc1	0	-5	6	13	-4	.
CSc1nnc2c3ccccc3n(CCc3ccccc3)c2n1	46*	-39	2	22	-1	42*
O=c1c2ccccc2nc2n1C(CSc1ccccc1)CS2 (stereo not given)	4	-16	1	-17	-1	.
CCOC(=O)c1[nH]c(C)c(C(=O)OCc2ccccc2F)c1C	51*	36	.	.	.	38*
COc1ccc(C(=O)NCc2nnc(SCC(=O)NCc3ccco3)o2)cc1	-8	-8	.	.	.	.
COc1cc2c(cc1OC)CN(C(=S)Nc1ccccc1Cl)CC2	2	-4	6	0	3	.
